# Compounds with a hit are over-represented: about 1.1% of the library has one in this group of screens.
# GalR3 antagonist – human GalR3 antagonism. HEK293 GalR3-CNG cAMP membrane potential fluorescence; galR3 body fused to GalR1 C-terminus. inhibition, % at 3 µM. hit rate 0.44% among 360,000;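 active = inhibition above the screen-wide average plus 3 SD, cut at about 13% in these data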;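 note: forskolin and galanin both at EC90 stimulate the cells; cAMP rise reported by CNG channel membrane potential dye signal; 0% = forskolin plus galanin with DMSO and 100% = forskolin alone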
# Target sequence (O60755 1-299 limits assumed): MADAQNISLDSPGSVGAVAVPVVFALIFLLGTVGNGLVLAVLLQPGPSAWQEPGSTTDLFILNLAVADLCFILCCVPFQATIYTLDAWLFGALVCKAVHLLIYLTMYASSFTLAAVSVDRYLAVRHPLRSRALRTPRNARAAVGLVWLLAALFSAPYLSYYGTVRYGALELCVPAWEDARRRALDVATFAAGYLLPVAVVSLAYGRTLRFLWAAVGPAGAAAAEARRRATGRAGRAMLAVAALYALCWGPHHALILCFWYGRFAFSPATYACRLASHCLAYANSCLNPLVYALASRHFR
# LRH-1 inv ag – suppresses constitutive activity of human LRH-1. hit rate 0.13% among 360,000. HEK293T StAR-luciferase reporter, LRH-1 transfected, 24 h. O00482. inhibition, % at 3.6 µM;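 active = inhibition above the mean inhibition of all tested compounds plus 3 SD, cut at about 73% in these data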;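 note: 0% = DMSO wells and 100% = reporter-only cells lacking LRH-1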
# NCOA3 inh – inhibits human SRC3 coactivator. HEK293 GAL4-SRC3 luciferase reporter, luminescence. hit rate 0.17% among 360,000. inhibition, % at 3.6 µM;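 active = inhibition above a per-campaign cutoff, the mean of all compounds plus 3 SD, cut at about 60% in these data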;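 note: 0% = DMSO-treated cells and 100% = gossypol-treated cells at 36 µM; higher means less SRC3-driven luciferase light from the GAL4 reporter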
# SRC2 inh – inhibits human steroid receptor coactivator 2; Q15596; HEK293 GAL4-SRC2 luciferase reporter, luminescence; inhibition, % at 9 µM; hit rate 0.17% among 370,000; AID 651957;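 active = inhibition above the mean inhibition of all tested compounds plus 3 SD, set per campaign, cut at about 52% in these data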;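 note: 0% = DMSO treated cells and 100% = cells given Gossypol at 36 µM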
# SRC1 inh – human NCOA1 inhibition; Q15788; HEK293 GAL4-SRC1 luciferase reporter, luminescence; inhibition, % at 3.6 µM; hit rate 0.12% among 360,000; AID 588354;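 active = inhibition above the campaign mean plus 3 SD, with each screening campaign given its own cutoff, cut at about 60% in these data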;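 note: 0% = DMSO treated cells and 100% = gossypol at 36 µM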
# NR2F2 inh – blocks human COUP-TFII nuclear receptor; P24468; HEK293T NGFI-A luciferase reporter, luminescence; inhibition, % at 8.6 µM; hit rate 0.7% among 370,000; AID 686940;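 active = inhibition above a per-plate cutoff, mean inhibition of test wells between control levels plus 3 SD, cut at about 38% in these data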;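 note: cells cotransfected with COUP-TFII expression vector driving the NGFI-A reporter; 0% = median of COUP-TF2 test wells and 100% = reporter-only cells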
# GalR3 conf – confirmation of human galanin receptor 3 antagonists | shares compounds with GalR3 antagonist | HEK293 GalR3 CNG cAMP biosensor, membrane potential fluorescence; galR3 fused to GalR1 carboxy tail; challenged with forskolin and galanin at EC90 | inhibition, % at 3 µM | hit rate 59% among 1,600;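 active = inhibition above the primary screen's cutoff, the mean inhibition of all screened compounds plus 3 SD, cut at about 13% in these data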;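 note: 0% = forskolin plus galanin and 100% = forskolin alone with DMSO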
# HEK-CNG parental – counter-screen for GalR3 antagonists: nonspecific agonists in parental HEK-CNG cells; hit rate 10% among 1,600; AID 652268; HEK293-CNG parental cells, cAMP membrane potential fluorescence; normalised: DMSO wells 0%, forskolin wells 100%; activation, % at 3 µM; shares compounds with GalR3 antagonist; in the data active = activation above about 1.3%
# Gal4-VP16 ctr – counter-screen for COUP-TFII antagonists: inhibitors of VP16. inhibition, % at 8.5 µM. HEK293 Gal4-VP16 luciferase reporter, luminescence. hit rate 25% among 2,500. shares compounds with NR2F2 inh. AID 687007; in the data active = inhibition above about 13%
# NR2F2 inh conf – confirmation of human COUP-TFII (NR2F2) inhibitors; shares compounds with NR2F2 inh; HEK293 NGFI-A luciferase reporter, luminescence; inhibition, % at 8.5 µM; hit rate 45% among 2,500;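 active = mean inhibition over three repeats above a set limit taken from the earlier primary screen, cut at about 38% in these data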;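 note: 100% = cells given the luciferase reporter alone without the COUP-TF2 vector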
# The depositor's hits bear a star; . = no result shown; ! = not confirmed by another sample.
SMILES,GalR3 antagonist,LRH-1 inv ag,NCOA3 inh,SRC2 inh,SRC1 inh,NR2F2 inh,GalR3 conf,HEK-CNG parental,Gal4-VP16 ctr,NR2F2 inh conf
Cc1oc(-c2ccc(Cl)cc2)nc1CS(=O)CC(=O)NCCCN1CCN(Cc2ccccc2)CC1 (stereo not drawn),69*,34,32,31,35,62*,110*,2.0*,8,65*
O=C(NC(Nc1nc2ccc([N+](=O)[O-])cc2s1)(C(F)(F)F)C(F)(F)F)c1cccnc1,52*,91*,78*,-29,69*,77*,85*,1,7,70*
CN(C)S(=O)(=O)c1cccc(CSCc2cccc(S(=O)(=O)N(C)C)c2)c1,78*,42,34,1,32,57*,87*,0,7,56*
O=C(NC(c1cccnc1)C(F)(F)F)c1cc(COc2ccc3c(c2)CCCC3)on1 (stereo not drawn),15*,-41,-43,-34,-41,42*,12,0,-75,10
CCCc1cc(=O)oc2c3c(cc(OCC(=O)N[C@@H](C)C(=O)O)c12)OC(C)(C)CC3,-11,5,-2,-12,-2,-14,.,.,.,.
Cc1oc(-c2ccc(Cl)cc2)nc1CSCC(=O)NC1CCN(Cc2ccccc2)CC1,96*,26,11,-7,9,52*,106*,1,15*,57*
O=C(Cn1nnc(-c2ccccc2F)n1)Nc1ccc(F)cc1F,.,.,.,-6,.,4,.,.,.,.
Cc1cccc(CNC(=S)OC2CCC23CCC(c2ccccc2)CC3)c1 (stereo not drawn),.,.,.,15,.,-9,.,.,.,.
Cc1ccc(-n2ncc3c2CCCC3NC(=O)c2ocnc2C)cc1C (stereo not drawn),101*,35,27,18,21,66*,113*,0,6,61*
Cc1cc(N2CCN(c3nc4ccccc4s3)CC2)n2ncnc2n1,24*,44,19,-14,16,68*,37*,0,-7,71*
O=C(NCc1cccnc1)/C(=C/c1ccc(-c2cccc(C(F)(F)F)c2)o1)NC(=O)c1ccccc1,5,-4,17,5,4,11,.,.,.,.
COC(=O)[C@]12C[C@H](CC(=O)NCc3ccc(OC)c(OC)c3)C(=O)N(Cc3ccccc3)C1=C[C@H](C(C)(C)C)O[C@@H]2C,-4,.,.,12,.,12,.,.,.,.
COC(=O)C1CN(Cc2ccc(OC)cc2)CCS(=O)(=O)N1Cc1cn(CCOC(C)=O)nn1 (stereo not drawn),.,.,.,14,.,-13,.,.,.,.
COc1ccc(C(=O)Nc2ccc(S(=O)(=O)N3CCc4ccccc43)cc2)cc1,30*,45,32,8,13,59*,86*,-2,-17,42*
Cc1nnsc1C(=O)NC1CCCc2c1cnn2-c1ccc(F)cc1F (stereo not drawn),105*,49,12,4,14,64*,103*,0,2,66*
COC(=O)c1ccc2nc(-c3ccc(C)cc3)c(Cc3ccccc3)n2c1,-6,.,.,-30,.,-13,.,.,.,.
O=C(NNC(=O)c1ccccc1O)c1ccc(Cl)c(S(=O)(=O)N2CCc3ccccc32)c1,29*,16,19,-9,28,48*,60*,-2,0,39*
O=C1NCC(COc2cccc3ccccc23)O1 (stereo not drawn),19*,0,14,14,7,-5,7,0,.,.
O=C(OCc1cn(Cc2ccc(F)c(F)c2)nn1)N1CCCC1,.,.,.,16,.,-7,.,.,.,.
O=c1ccn(C2CC(O)C(COC(c3ccccc3)(c3ccccc3)c3ccccc3)O2)c(=O)[nH]1 (stereo not drawn),-4,.,.,1,.,-6,.,.,.,.

# Assay outcomes (PubChem BioAssay)
